Sampled rows, rich in hits. Any-hit rate of the full collection: about 7.7%.
FMDV antiviral – High Throughput Screening for Foot and Mouth Disease Virus Antivirals; FMDV antiviral cell-based qHTS; Potency, µM (doses to about 57.9 µM), for inactives: at the top dose activity change, negative = inhibition, most hits filed as inhibitors; 410,000 compounds, 1.2% hits; calls by dose curve; tested in HEK293T cells; also: read-out not given here; potency is read from the fitted curve at half-maximal effect; nearly all actives have a fitted effect of over 45% in size
RE007 growth inh – qHTS Assay for Inhibitors of the HIV-1 protein Vpr. S. pombe RE007 Vpr strain, BacTiter-Glo ATP luminescence, 24 h. Potency, µM (doses to about 92.2 µM), for inactives: at the highest dose activity change, negative = less growth, actives largely listed as inhibitors. 360,000 compounds, 0.21% hits. AID 651644, 2012; active = well fitted falling curve with a large enough effect; inconclusive = small, poorly fitted or top-dose-only effect; inactive = no such curve, though single readings can be large or run the other way; also: potency is read from the fitted curve at half-maximal effect; nearly all actives have a fitted effect of over 50% in size
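Fission yeast strain RE007, carrying one chromosomally integrated HIV-1 vpr copy, was seeded at OD 0.01 in PMG+AL medium with 23 nL pinned compound. After 24 h at 30 °C and 99% humidity, viability was read by BacTiter-Glo luminescence.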
TbPYK inhibitor – qHTS of Trypanosoma Brucei Inhibitors | TbPYK enzyme, Kinase-Glo Plus ATP luminescence, 45 min | Potency, µM (highest dose often 76.8 µM), without a hit: at the top dose activity, negative = inhibition, usual class: inhibitors | 410,000 compounds, 0.12% hits | AID 624173, 2012; also: potency is read from the fitted curve at half-maximal effect; nearly all actives have a fitted effect of over 50% in size
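TbPYK + substrate in 50 mM TEA pH 7.2, 100 mM KCl, 10 mM MgCl2, 0.05% BSA, 0.01% Tween-20; cpd pinned; ADP 130 uM final; 45 min RT; Kinase-Glo Plus 10 min; luminescence endpoint.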
HCMV antiviral – qHTS Assay for inhibitors of the human cytomegalovirus (HCMV); HFF cells, HCMV-luciferase reporter, 72 h; active compounds read low; activity change, negative = inhibition, % at 57.5 µM; 410,000 compounds, 4.5% hits; in the data active = activity change below about -60%; inconclusive = no clear call, values can overlap the other calls; inactive = above about -39%
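Human foreskin fibroblasts infected with luciferase-reporter HCMV at MOI 1 PFU/cell, compounds at two doses. Luciferase measured 72 h post infection; normalized to buffer-only basal and Salinomycin (10uM) controls.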
Giardia FBPA inh-1 – qHTS Assay for Inhibitors of Fructose-1,6-bisphosphate Aldolase from Giardia Lamblia; purified Giardia FBPA; A8B2U2; 290,000 compounds, 0.71% hits; Potency, µM (doses to about 59.6 µM), for inactives: at the highest dose activity, negative = inhibition, usual class: inhibitors; also: potency is read from the fitted curve at half-maximal effect; nearly all actives have a fitted effect of over 55% in size
Target sequence (A8B2U2 whole entry, looked up): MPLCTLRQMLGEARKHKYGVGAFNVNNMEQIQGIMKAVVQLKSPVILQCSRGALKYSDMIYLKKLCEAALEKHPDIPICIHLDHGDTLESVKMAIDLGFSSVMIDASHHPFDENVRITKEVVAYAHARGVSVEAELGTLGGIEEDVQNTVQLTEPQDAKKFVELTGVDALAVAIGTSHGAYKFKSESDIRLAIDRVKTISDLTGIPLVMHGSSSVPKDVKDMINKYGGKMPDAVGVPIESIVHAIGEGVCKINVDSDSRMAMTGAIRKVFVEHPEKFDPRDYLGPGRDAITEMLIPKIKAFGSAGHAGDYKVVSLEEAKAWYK
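40 nM FBPA preincubated 10 min at RT with compound (up to 57.5 uM final), then substrate plus GAPDH/TPI/NAD/arsenate coupling and diaphorase/resazurin added. Fluorescence read after 20 min at RT, 525/598 nm.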
Sm TGR block – qHTS Assay for the Inhibitors of Schistosoma Mansoni Peroxiredoxins | 360,000 compounds, 3% hits | Potency, µM (titrated, usually from 114 µM), for the others: top-dose activity change, negative = inhibition, hits mostly inhibitors | Schistosoma mansoni thioredoxin glutathione reductase (TGR), Q962Y6 | AID 485364, 2010 | purified TGR, DTNB reduction, TNB absorbance 405 nm; also: potency is read from the fitted curve at half-maximal effect; nearly all actives have a fitted effect of over 60% in size
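TGR 20 nM + NADPH 100 uM (dispensed conc.), cpd preinc 15 min RT; start with NADPH (500 uM addition) then DTNB (15 mM addition). Kinetic TNB absorbance, 405 nm filter. Four-parameter Hill fit across titration.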
Giardia growth – qHTS Assay for Inhibitors of Fructose-1,6-bisphosphate Aldolase from Giardia Lamblia: Giardia lamblia growth inhibition; shares compounds with Giardia FBPA inh-1; Giardia lamblia trophozoite growth inhibition; Potency, µM (highest dose often 57.5 µM), for the others: at the top dose activity change, negative = inhibition, most hits filed as inhibitors; 1,500 compounds, 5% hits; AID 2785, 2010;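 also: potency is read from the fitted curve at half-maximal effect; trophozoites exposed to compound for 48 h at 37 °C; nearly all actives have a fitted effect of over 70% in size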
Mammal cell tox – qHTS Assay for Inhibitors of Fructose-1,6-bisphosphate Aldolase from Giardia Lamblia: Mammalian cellular toxicity. 1,500 compounds, 4% hits. shares compounds with Giardia FBPA inh-1. Potency, µM (series often up to 57.5 µM), without a hit: top-dose viability change, negative = toxicity, most hits filed as inhibitors. AID 2786, 2010. mammalian cell viability counter-screen, qHTS;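 also: Chinese hamster ovary cells used as mammalian cytotoxicity surrogate; viability measured as cellular ATP by luminescence; potency is read from the fitted curve at half-maximal effect; compound exposure lasted 48 h before reading; nearly all actives have a fitted effect of over 60% in size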
Giardia FBPA inh-2 – qHTS Assay for Inhibitors of Fructose-1,6-bisphosphate Aldolase from Giardia Lamblia: Primary screen confirmation; shares compounds with Giardia FBPA inh-1; purified Giardia aldolase enzyme activity, qHTS; Potency, µM (highest dose often 57.5 µM), without a hit: at the highest dose activity change, negative = inhibition, usual class: inhibitors; 1,500 compounds, 5% hits; also: potency is read from the fitted curve at half-maximal effect; nearly all actives have a fitted effect of over 45% in size
Rabbit FBPA inh – qHTS Assay for Inhibitors of Fructose-1,6-bisphosphate Aldolase from Giardia Lamblia: Rabbit FBPA Selectivity | Rabbit muscle FBPA enzyme inhibition, selectivity counter-screen | Potency, µM (titrated, usually from 57.5 µM), without a hit: top-dose activity, negative = inhibition, actives largely listed as inhibitors | shares compounds with Giardia FBPA inh-1 | 1,500 compounds, 4% hits; also: potency is read from the fitted curve at half-maximal effect; nearly all actives have a fitted effect of over 60% in size
Target sequence (P00883 whole entry, looked up): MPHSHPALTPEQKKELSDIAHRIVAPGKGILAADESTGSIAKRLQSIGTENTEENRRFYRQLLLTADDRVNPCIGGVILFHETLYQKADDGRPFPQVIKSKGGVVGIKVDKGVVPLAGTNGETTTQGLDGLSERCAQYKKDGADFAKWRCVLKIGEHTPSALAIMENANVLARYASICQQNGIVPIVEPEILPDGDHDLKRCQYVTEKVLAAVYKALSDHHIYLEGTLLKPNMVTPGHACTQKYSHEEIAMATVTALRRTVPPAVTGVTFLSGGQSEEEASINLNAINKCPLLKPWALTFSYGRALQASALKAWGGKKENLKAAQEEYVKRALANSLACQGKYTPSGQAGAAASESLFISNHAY
GAPDH coupling – qHTS Assay for Inhibitors of Fructose-1,6-bisphosphate Aldolase from Giardia Lamblia: Coupling assay counterscreen confirmation; shares compounds with Giardia FBPA inh-1; GAPDH coupling enzyme counterscreen, biochemical, qHTS; Potency, µM (top dose mostly 57.5 µM), without a hit: at the top dose activity change, negative = inhibition, hits mostly inhibitors; 1,500 compounds, 6% hits; AID 2795, 2010; also: potency is read from the fitted curve at half-maximal effect; nearly all actives have a fitted effect of over 55% in size
The depositor's hits bear a star; ? = inconclusive; · = not tested or not shown; [ ] = dose if it differs, or a comment. Unless noted, calls follow the shape of the dose curve; as a rule, active = well fitted curve in the direction sought with a large enough effect; inconclusive = small, poorly fitted or top-dose-only effect, or another doubt; inactive = no such curve, though single readings can be large; an effect the other way counts as inactive or inconclusive. % is scaled to controls: 0 for no effect and ±100 for the full control effect.

SMILES | FMDV antiviral | RE007 growth inh | TbPYK inhibitor | HCMV antiviral | Giardia FBPA inh-1 | Sm TGR block | Giardia growth | Mammal cell tox | Giardia FBPA inh-2 | Rabbit FBPA inh | GAPDH coupling
O=C(CSc1nc2ccccc2n1Cc1ccccc1)N1CCN(c2ccc(F)cc2)CC1 | -5% | · | -5% | -5 | · | 8% | · | · | · | · | ·
CN1CCN(C(=O)c2ccc(N3CC4ON=C(c5c(F)cccc5Cl)C4C3)cc2)CC1 (stereo not given) | · | · | · | -13 | · | · | · | · | · | · | ·
CCc1nnc(NC(=O)CN2CCN(CC)CC2)s1 | 4% | -7% | -1% | 12 | 3.5µM* | 1% | 2%[10.4 µM] | 1% | 9% | 6% | 14%
O=C(c1cnccn1)N1CCC2(CCN(Cc3nccs3)CC2)CC1 | -4% | · | 0% | · | 9% | · | · | · | · | · | ·
COc1ccc(N2CCN(C(CNS(=O)(=O)c3c(C)cc(C)cc3C)c3ccco3)CC2)cc1 (stereo not given) | -5% | · | -6% | ? | · | -6% | · | · | · | · | ·
Cc1cccc2c(N)c3c(nc12)N(C)CC3 | -4% | · | 1% | ? | 16µM* | -4% | ? | 12% | -1% | -6% | 8%
CC(C)N1CCc2c(sc(NC(=O)Cc3ccccc3)c2C(N)=O)C1 | ? | 0% | -2% | -2 | 13µM* | -1% | ? | 11% | 9% | 8% | 9%
COc1ccc2cc3cc(C(=O)NCCN4CCc5ccccc5C4)oc3nc2c1 | ? | ? | 4% | · | 18µM* | -11% | 75% | -14% | -1% | -2% | 4%
CC(C)(C)n1nc(C2CC2)c(Br)c1NC(=O)c1ccccc1Cl | · | · | · | -20 | · | · | · | · | · | · | ·
COc1c(O)cc2oc(-c3ccc(O)cc3)cc(=O)c2c1O | -14% | -12% | -6% | 188 | -1% | -3% | · | · | · | · | ·
CCOc1ccccc1CNC(=O)C1CCN(S(=O)(=O)c2cccc3nonc23)CC1 | -4% | · | -4% | -4 | · | -7% | · | · | · | · | ·
COc1ccc(N)cc1-n1c(C)ccc1C | 3% | -4% | -22% | -65* | ? | 16µM* | 12%[38.3 µM] | 3% | ? | ? | 8.9µM*
COc1cc(/C=N/Nc2nc(C)cc(C)n2)cc(OC)c1OC | 53% | 3% | 3% | -16 | 16µM* | 0% | 6% | 2% | 2% | 0% | 10%
N#C/C(=C(\O)c1cc(Cl)sc1Cl)c1nc2ccccc2[nH]1 | -3% | -5% | -7% | -34 | 25µM* | -15% | 11% | 1% | -19% | 3% | ?
Cn1c(=O)c2c([nH]c(=S)n2CCCc2ccccc2)n(C)c1=O | -9% | 13% | 2.5µM* | 4 | 10µM* | -14% | -20%[10.4 µM] | 4% | 6% | -17% | 16%
COc1ccc(OCc2nn[nH]n2)cc1 | 12% | 3% | 3% | 33 | 25µM* | -13% | ? | -6% | 12% | 7% | 22%
C[C@@H]1CCCCO[C@@H](CN(C)S(=O)(=O)c2ccc(Cl)cc2)[C@@H](C)CN([C@H](C)CO)C(=O)c2cc(N(C)C)ccc2O1 | -15% | -13% | -1% | 22 | · | · | · | · | · | · | ·
COc1ccc(N2CCN(C(=O)CCS(=O)(=O)c3cc4c(cc3Cl)NC(=O)CO4)CC2)cc1 | ? | · | 0% | -24 | · | -6% | · | · | · | · | ·
Cc1ccccc1/C=N/Nc1nc2ccccc2c(=O)n1O | 10% | 6% | -21% | 32 | 18µM* | -1% | ? | -6% | -22% | -14% | -15%
Cc1ccsc1C1C(C#N)=C(N)OC2=C1C(=O)CCC2 (stereo not given) | -25% | -7% | -4% | 12 | 18µM* | -2%[57.1 µM] | 37% | 17% | -27% | -30% | ?
COc1cccc(NC(=S)Nc2ccc(O)cc2)c1 | 44% | -9% | -17% | · | 18µM* | ? | 19% | 2% | -24% | -15% | -19%
COc1ccccc1Cc1c(-c2cccc(Cl)c2)nc2c3ccccc3ccn12 | · | · | · | 61 | · | · | · | · | · | · | ·
CCCCN(CC)Cc1ccc(CNC(=S)Nc2c(C)cc(C)cc2C)o1 | -13% | -3% | -9% | -30 | 13µM* | ? | 26% | -14% | -10% | 2% | 5%

Screening results deposited in PubChem BioAssay by National Center for Advancing Translational Sciences (NCATS).
